{"source": "PubChem BioAssay (EPA / NIEHS)", "note": "Inconclusive results are not listed. The source made the active and inactive calls. How the source made its calls: active means hit-call score of the fitted dose curve at least 0.9, where 1 is the maximum; inconclusive means response in the unintended direction; inactive means score below 0.9.", "data": [{"experiment": "ATG_M_32_XSP2: Attagene TRANS-FACTORIAL Multi-Species (XSP2) HepG2 Assay for M19 Transcription Factor (Internal Marker) (AID 2283826)", "method": "ATG_XSP2_multi-species_TRANS is a cell-based, multiplexed assay created by modifying the existing Attagene TRANS-FACTORIAL system to include a panel of nuclear receptors from some or all the following species: human (Homo sapiens), mouse (Mus musculus), frog (Xenopus laevis), zebrafish (Danio rerio), chicken (Gallus gallus), and turtle (Chrysemys picta). The ECOTOX-FACTORIAL format uses HepG2, a human liver cell line, with measurements taken at 24 hours after chemical dosing in a 24-well plate. Xsp2 included 3 nM 6-alpha-fluorotestosterone and 1.5 nM norgestrel to stimulate the androgen receptor.ATG_M_32_XSP2 is one of 29 assay components measured or calculated from the ATG_XSP2_multi-species_TRANS assay. It is designed to make measurements of mRNA induction, a form of inducible reporter, as detected with fluorescence intensity signals by Reverse transcription polymerase chain reaction (RT-PCR) and Capillary electrophoresis technology.This assay endpoint, ATG_M_32_XSP2, was analyzed in the positive analysis fitting direction relative to DMSO as the negative control and baseline of activity. Using a type of inducible reporter, measures of mRNA for gain-of-signal activity can be used to understand the background control at the transcription factor-level as they relate to the gene. Furthermore, this assay endpoint can be referred to as a secondary readout, because this assay has produced multiple assay endpoints where this one serves a background control function. To generalize the intended target to other relatable targets, this assay endpoint is annotated to the background measurement intended target family, where the subfamily is internal marker.\nHuman liver HepG2 cells are transiently transfected with multiple reporter transcription units (MRTUs) in 6-well plates using FuGene 6 reagent (Roche; 3 ml FuGene/1 mg DNA). The MRTU constructs are regulated by a cis-regulating element (promoter). […] A major difference between the CIS and TRANS system is that in CIS activities of endogenous TFs are measured, whereas the TRANS assay evaluates changes in activities of exogenous, chimeric NR-Gal4 proteins. […] At the end of 24 hour incubation, total RNA was isolated using TriZol reagent (Invitrogen). The isolated RNA is then reverse-transcribed using oligo(dT) primer and Mo-MLV reverse transcriptase (Invitrogen) with DNAse I (Ambion) treatment for 30 min. The one-tenth of the produced cDNA was amplified by PCR using Taq DNA polymerase (Invitrogen) and two reporter sequence-specific primers. The PCR products were fluorescently labeled by primer extension with 6-arboxyfluorescein (6-FAM) 5'-labeled reporter sequence-specific primer (2 min at 95 C, 20 s at 68 C and 10 min at 72 C) and these products were digested with 5U of HpaI (New England Biolabs) for 2h at 37 C. The fragments were purified using Qiaquick PCR columns (Qiagen), analyzed on an ABI 3130xL genetic analyzer (Applied Biosystems) with peak positions identified by using a set of X-rhodamine (ROX)-labeled MapMarker1000 molecular weight standards (BioVentures). The raw capillary electrophoresis data was processed using Attagraph software (Attagene).", "values": [{"smiles": "C=C1C[C@H]2[C@@H]3C=C(C)C4=CC(=O)CC[C@]4(C)[C@H]3CC[C@]2(C)[C@@]1(OC(C)=O)C(C)=O", "outcome": "inactive"}, {"smiles": "CC(C)(c1cc(Br)c(O)c(Br)c1)c1cc(Br)c(O)c(Br)c1", "outcome": "inactive"}, {"smiles": "O=C(O)Cc1cc(I)c(Oc2ccc(O)c(I)c2)c(I)c1", "outcome": "inactive"}, {"smiles": "CCCCCCCCCCCCN", "outcome": "inactive"}, {"smiles": "CC(C)CCCCCCc1ccc(O)cc1", "outcome": "inactive"}, {"smiles": "CC/C(=C(\\c1ccccc1)c1ccc(OCCN(C)C)cc1)c1ccccc1", "outcome": "inactive"}, {"smiles": "Clc1nc(Cl)c(Cl)c(Cl)c1Cl", "outcome": "inactive"}, {"smiles": "c1ccc2c(c1)ccc1ccccc12", "outcome": "inactive"}, {"smiles": "C=CCOC(Cn1ccnc1)c1ccc(Cl)cc1Cl", "note": "(stereo not given)", "outcome": "inactive"}, {"smiles": "Cc1c2ccccc2c(C)c2c1ccc1ccccc12", "outcome": "inactive"}, {"smiles": "CC(C)(C)NC(=O)[C@H]1CC[C@H]2[C@@H]3CC[C@H]4NC(=O)C=C[C@]4(C)[C@H]3CC[C@]12C", "outcome": "inactive"}, {"smiles": "C(=C(c1ccccc1)c1ccccc1)c1ccccc1", "outcome": "inactive"}, {"smiles": "O=C(c1ccc(O)cc1)c1ccc(O)cc1O", "outcome": "inactive"}, {"smiles": "COc1ccc(C(=O)c2ccccc2)c(O)c1", "outcome": "inactive"}, {"smiles": "Oc1ccc2c(c1)-c1ccccc1C2", "outcome": "inactive"}, {"smiles": "Cc1oc(-c2ccccc2)nc1CCOc1ccc(C[C@H](Nc2ccccc2C(=O)c2ccccc2)C(=O)O)cc1", "outcome": "inactive"}, {"smiles": "CCN(CC)CCOc1ccc(C(=C(Cl)c2ccccc2)c2ccccc2)cc1", "outcome": "inactive"}, {"smiles": "CCCCC(CC)CN1C(=O)C2C3C=CC(C3)C2C1=O", "note": "(stereo not given)", "AC50": "174 µM (active)"}, {"smiles": "O=c1c(-c2ccc(O)cc2)coc2cc(O)ccc12", "outcome": "inactive"}, {"smiles": "Cc1c(C)c2c(c(C)c1O)CCC(C)(COc1ccc(CC3SC(=O)NC3=O)cc1)O2", "note": "(stereo not given)", "outcome": "inactive"}, {"smiles": "CC(C)(c1cc(Cl)c(O)c(Cl)c1)c1cc(Cl)c(O)c(Cl)c1", "outcome": "inactive"}, {"smiles": "O=P(OC(CCl)CCl)(OC(CCl)CCl)OC(CCl)CCl", "outcome": "inactive"}, {"smiles": "CCCCCCCCCCCCc1ccc(O)cc1", "outcome": "inactive"}, {"smiles": "Oc1ccccc1Cc1ccccc1O", "outcome": "inactive"}, {"smiles": "O=C(O)Cc1cc(I)c(Oc2cc(I)c(O)c(I)c2)c(I)c1", "outcome": "inactive"}, {"smiles": "O=C(Oc1ccccc1)c1ccc(O)cc1", "outcome": "inactive"}, {"smiles": "CCCCC(CC)COC(=O)c1ccc(O)cc1", "note": "(stereo not given)", "outcome": "inactive"}, {"smiles": "O=c1cc(-c2ccccc2)oc2cc(O)cc(O)c12", "outcome": "inactive"}, {"smiles": "Oc1ccc(C(c2ccc(O)cc2)C(Cl)(Cl)Cl)cc1", "outcome": "inactive"}, {"smiles": "CC(C)CCCCCCCOC(=O)c1ccccc1C(=O)OCCCCCCCC(C)C", "outcome": "inactive"}, {"smiles": "c1ccc(B(c2ccccc2)c2ccccc2)cc1", "outcome": "inactive"}, {"smiles": "CCC(C)(C)C1CCC(O)CC1", "note": "(stereo not given)", "outcome": "inactive"}, {"smiles": "N[C@@H](Cc1cc(I)c(Oc2ccc(O)c(I)c2)c(I)c1)C(=O)O", "outcome": "inactive"}, {"smiles": "CC(C)(c1ccc(O)cc1)c1ccc(O)cc1", "outcome": "inactive"}, {"smiles": "CCN(Cc1c(F)cccc1Cl)c1c([N+](=O)[O-])cc(C(F)(F)F)cc1[N+](=O)[O-]", "outcome": "inactive"}, {"smiles": "CCCOC(=O)c1ccc(O)cc1", "outcome": "inactive"}, {"smiles": "N#Cc1ccc(C2CCCc3cncn32)cc1", "note": "(stereo not given)", "outcome": "inactive"}, {"smiles": "CC(=O)c1cc2c(cc1C)C(C)(C)C(C)CC2(C)C", "note": "(stereo not given)", "outcome": "inactive"}, {"smiles": "C=CCc1cc(S(=O)(=O)c2ccc(O)c(CC=C)c2)ccc1O", "outcome": "inactive"}, {"smiles": "C#C[C@]1(O)CC[C@H]2[C@@H]3CCC4=CC(=O)CC[C@@H]4[C@H]3CC[C@@]21CC", "outcome": "inactive"}]}]}
